Test systems include EKVX NSCLC; SN12C renal; UO-31 renal; TK-10 renal; ACHN renal; CAKI-1 renal; A498 renal; CCRF-CEM leukemia; MOLT-4 leukemia; SR leukemia.
Assay in all cases: NCI-60 one-dose screen, 48 h (100 = growth as untreated, 0 = no growth, -100 = all killed)
What all share (conditions): 10 µM unless noted

Structures are written as SMILES. About 83,000 compounds went through this panel and 20% of them were active in at least one assay; those are over-represented in the sample as a whole.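 Treatment: one concentration, 48 hours, 96-well format. Scoring: percent growth, with anything below 10 considered active.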 Values without a mark were called inactive. The source made the active and inactive calls.

Take `O=C(Nc1cccc([N+](=O)[O-])c1)c1cccc(C(=O)Nc2cccc([N+](=O)[O-])c2)c1`: the growth in the experiment on EKVX NSCLC was 84.3%; in the experiment on SN12C renal, 45.7%; in the experiment with UO-31 renal, 56.7%; in the experiment on TK-10 renal, 65.5%; with ACHN renal, 64.7%; in the experiment on CAKI-1 renal, 85.3%. Moreover, the growth in the experiment with A498 renal was 92.5%; in the experiment on CCRF-CEM leukemia, 116%; in the experiment on MOLT-4 leukemia, 99.3%; in the experiment on SR leukemia it was 83.9%.
Regarding `Cc1c(NCc2nnc3n(Cc4ccccc4)c(=O)c4c5c(sc4n23)CCCC5)c(=O)n(-c2ccccc2)n1C`, the growth was 84.7% in the experiment with EKVX NSCLC; 96.5% in the experiment on SN12C renal; 71.4% with UO-31 renal; 93.3% in the experiment on TK-10 renal; 96% in the experiment with ACHN renal; 78% in the experiment on CAKI-1 renal. The growth is 75.1% in the experiment on A498 renal, 4.57% (active) with CCRF-CEM leukemia and 68.7% with SR leukemia.
Regarding `CCCCCCC/C(=N\N=C(N)N)c1ccc(O)cc1`, the growth in the experiment on EKVX NSCLC was 55.1%; in the experiment on SN12C renal, 39.6%; in the experiment with UO-31 renal, 42.8%; in the experiment on TK-10 renal it was 67.5%; in the experiment with ACHN renal, 47.6%; in the experiment with CAKI-1 renal it was 66.5%. Also, the growth is 39.7% with CCRF-CEM leukemia and 24.9% in the experiment on MOLT-4 leukemia.
For the compound `COc1ccc(-c2cncn2-c2ccc(-c3nc4cc(OC)c(OC)c(OC)c4s3)cc2)cc1N`, the growth is 58.4% in the experiment on EKVX NSCLC; 72.4% with SN12C renal; 16.1% in the experiment on UO-31 renal; 83.3% in the experiment on TK-10 renal; 59.6% in the experiment with ACHN renal; 30.4% in the experiment on CAKI-1 renal. Moreover, the growth in the experiment with CCRF-CEM leukemia was 45.9%; with MOLT-4 leukemia, 40%.
On to `O=C(NCCc1ccccc1)C1CCC(=O)N1Cc1ccc(Br)cc1` (stereo not given), for which the growth in the experiment with EKVX NSCLC was 103%; in the experiment with SN12C renal, 104%; in the experiment with UO-31 renal, 92.6%; in the experiment on TK-10 renal it was 99.7%; in the experiment with ACHN renal it was 107%; in the experiment with CAKI-1 renal, 100%. Besides, the growth in the experiment on A498 renal was 88.3%; with MOLT-4 leukemia, 94%; in the experiment with SR leukemia, 102%.
Consider `CC(=O)c1cc(C(=O)c2ccc3c(c2)Sc2ccccc2N3)c2c(C)cc(C)cn12`, for which the growth with EKVX NSCLC is 34.3%; in the experiment on SN12C renal it was 20.7%; in the experiment with UO-31 renal it was 22.5%; with TK-10 renal, 34.6%; with ACHN renal, 12.2%; with CAKI-1 renal, 9.64% (active). For the same compound, the growth in the experiment with A498 renal is -27.3% (active); in the experiment on MOLT-4 leukemia it was 19.2%; with SR leukemia, 5.45% (active).
As for `Oc1ccc(-c2nn(-c3ccccc3)cc2-c2nc3ccccc3s2)cc1`, the growth was 79.5% with EKVX NSCLC; 85.3% with SN12C renal; 55.4% with UO-31 renal; 142% in the experiment on TK-10 renal; 91.1% in the experiment with ACHN renal; 82% in the experiment with CAKI-1 renal. The growth in the experiment on A498 renal was 81.7%; in the experiment with MOLT-4 leukemia, 87.8%; in the experiment with SR leukemia it was 75.4%.
For the compound `COc1ccc(C2=NN(C(=O)c3cc(OC)c(OC)c(OC)c3)C(c3ccc(C#N)cc3)C2)cc1OC` (stereo not given), the growth in the experiment with EKVX NSCLC is 33.4%; in the experiment with SN12C renal it was 53.5%; in the experiment with UO-31 renal it was 18.2%; in the experiment on TK-10 renal, 31.9%; in the experiment with ACHN renal it was 44.6%; in the experiment on CAKI-1 renal it was 5.45% (active). The growth is 29.9% in the experiment on CCRF-CEM leukemia and 49.5% in the experiment with MOLT-4 leukemia.
Turning to `c1ccc2cc(C[n+]3ccn(CCCCCCCn4cc[n+](Cc5ccc6ccccc6c5)c4)c3)ccc2c1`, the growth in the experiment on EKVX NSCLC was 27.9%; in the experiment with SN12C renal, 24.2%; in the experiment on UO-31 renal, 76.7%; with TK-10 renal, 70.6%; in the experiment with ACHN renal, 60.2%; with CAKI-1 renal, 91.9%. The growth in the experiment with A498 renal was -3.36% (active); in the experiment on MOLT-4 leukemia it was 56.1%; in the experiment with SR leukemia, 50.9%.
With `Cc1ccccc1NC(=O)c1cc2ccccc2cc1O`, the growth in the experiment with EKVX NSCLC is 43.8%; in the experiment on SN12C renal, 30.2%; in the experiment with UO-31 renal, -8.7% (active); with TK-10 renal, 60.1%; in the experiment with ACHN renal, 34%; in the experiment with CAKI-1 renal, 41.4%. Also, the growth was 43% with A498 renal and 14.2% in the experiment on MOLT-4 leukemia.
On to `O=C1Nc2ccccc2C12Nc1cc(Cl)ccc1S2` (stereo not given), for which the growth in the experiment with EKVX NSCLC is 74%; with SN12C renal, 94.7%; with UO-31 renal, 69.6%; in the experiment on TK-10 renal, 141%; in the experiment with ACHN renal, 99.6%; with CAKI-1 renal, 70.7%. In addition, the results for the growth in the experiment on A498 renal and in the experiment with MOLT-4 leukemia were 107% and 60.1%, respectively.
For `Cc1c(C)c(N2C(=O)C=CC2=O)c(C)c(C)c1N1C(=O)C=CC1=O`, the growth was 101% in the experiment on EKVX NSCLC; 104% with SN12C renal; 53.7% in the experiment with UO-31 renal; 119% in the experiment on TK-10 renal; 108% with ACHN renal; 101% in the experiment on CAKI-1 renal. Moreover, the growth in the experiment on A498 renal was 78.2%; in the experiment with MOLT-4 leukemia, 72.4%.
As for `O=Nc1ccc(O)c(=O)cc1`, the growth in the experiment on EKVX NSCLC is 72.5%; with SN12C renal, 14.3%; in the experiment on UO-31 renal it was -36% (active); in the experiment with TK-10 renal it was 14.6%; with ACHN renal, 1.32% (active); in the experiment on CAKI-1 renal it was -7.71% (active). Also, the growth in the experiment on A498 renal is 145%; in the experiment with MOLT-4 leukemia, 14%; in the experiment on SR leukemia it was 2.22% (active).
Take `CC12CCC3C(CCC4CC(=O)/C(=C\O)CC43C)C1CCC(=O)O2` (stereo not given): the growth is 106% in the experiment on EKVX NSCLC; 107% in the experiment with SN12C renal; 55.9% in the experiment with UO-31 renal; 115% in the experiment with TK-10 renal; 109% in the experiment on ACHN renal; 105% in the experiment on CAKI-1 renal. For the same compound, the growth in the experiment on A498 renal was 115%; with MOLT-4 leukemia, 106%.

These data come from PubChem BioAssay (NCI).
